Screening data as filed in PubChem.
Sampled rows, rich in hits. Any-hit rate of the full collection: about 1.6%.
GRK2 inh: human GRK2 inhibition via aptamer displacement. hit rate 0.59% among 330,000. AID 488847. inhibition of aptamer binding, % at 10 µM. bead flow cytometry, FAM-aptamer displacement from GRK2. P25098;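 active means inhibition of aptamer binding above 40%, roughly 3 SD of noise, on plates passing a quality check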;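 further: median bead fluorescence of bound FAM aptamer so fluorescent compounds give negative values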
DSG3 Ab inh: human desmoglein-3 autoantibody binding inhibition | P32926 | DSG3-coupled beads, scFv-anti-DSG3-GFP binding, flow cytometry; active compounds read low | binding (percent of control), % at 10 µM | hit rate 0.48% among 310,000 | AID 588358;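 active means binding more than 3 SD below its plate's average and above zero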;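 further: hits lower antibody fragment binding to DSG3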
JMJD2C inh: blocks human GASC-1 demethylase activity; AID 2099; GST-JMJD2C(1-420) H3K9me3 demethylation, DELFIA europium; hit rate 0.069% among 330,000; Q9H3R0; inhibition, % at 2.35 µM;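 active means more than half of a compound's replicate wells show inhibition beyond 50%, single wells judged on their own value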;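 further: signal counts dimethyl H3K9 product captured on neutravidin plate; 0% = median of DMSO wells and 100% = 0.3 times that DMSO median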
PREPL inh: inhibits the human prolyl oligopeptidase-like enzyme; Q4J6C6; recombinant PREPL, fluorescence polarization activity-based probe; inhibition, % at 5.96 µM; hit rate 0.68% among 320,000; in the data active means inhibition above about 43%;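 further: 0% = enzyme with DMSO and 100% = wells lacking enzyme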
VLA-4 inh: inhibition in a human VLA-4 binding assay; P13612; VLA-4 expressing cells, ligand binding flow cytometry; inhibition, % (about 7 µM as worked out from the volumes in the protocol); hit rate 0.2% among 330,000; in the data active means inhibition above about 50%
Target sequence (P13612 whole entry, looked up): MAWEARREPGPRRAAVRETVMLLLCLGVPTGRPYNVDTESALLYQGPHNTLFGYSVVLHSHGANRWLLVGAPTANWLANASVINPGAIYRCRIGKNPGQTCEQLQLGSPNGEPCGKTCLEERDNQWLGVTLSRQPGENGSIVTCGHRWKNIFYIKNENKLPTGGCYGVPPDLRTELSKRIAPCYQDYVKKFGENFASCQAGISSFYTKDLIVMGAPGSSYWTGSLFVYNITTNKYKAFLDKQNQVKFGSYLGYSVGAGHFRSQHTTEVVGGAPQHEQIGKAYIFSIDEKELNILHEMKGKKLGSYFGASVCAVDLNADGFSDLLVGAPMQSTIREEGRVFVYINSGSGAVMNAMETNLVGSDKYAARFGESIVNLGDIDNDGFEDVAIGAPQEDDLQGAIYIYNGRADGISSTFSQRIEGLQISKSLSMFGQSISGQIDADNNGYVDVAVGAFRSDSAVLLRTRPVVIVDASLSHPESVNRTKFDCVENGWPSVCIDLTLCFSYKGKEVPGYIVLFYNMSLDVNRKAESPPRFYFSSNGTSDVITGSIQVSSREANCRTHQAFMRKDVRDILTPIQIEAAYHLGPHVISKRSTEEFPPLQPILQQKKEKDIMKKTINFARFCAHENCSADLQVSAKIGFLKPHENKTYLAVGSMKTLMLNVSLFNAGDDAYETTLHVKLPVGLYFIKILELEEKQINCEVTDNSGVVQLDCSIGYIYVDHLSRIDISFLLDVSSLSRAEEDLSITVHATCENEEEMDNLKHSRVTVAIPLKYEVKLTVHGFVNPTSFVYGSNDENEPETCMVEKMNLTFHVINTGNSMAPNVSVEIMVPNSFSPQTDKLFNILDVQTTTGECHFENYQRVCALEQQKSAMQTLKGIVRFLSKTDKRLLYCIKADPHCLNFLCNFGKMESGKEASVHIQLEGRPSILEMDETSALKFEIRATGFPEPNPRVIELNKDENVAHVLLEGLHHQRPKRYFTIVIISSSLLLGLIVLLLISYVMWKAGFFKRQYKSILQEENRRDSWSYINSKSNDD
VLA-4 mod pick: human VLA-4 allosteric modulation in cherry picked compounds; shares compounds with VLA-4 inh; U937 cells, HUTS-21 LIBS mAb binding, flow cytometry; LDV ligand present at threefold Kd; inhibition, % at 6.7 µM; hit rate 2% among 1,300; AID 2813; in the data active means inhibition above about 40%;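 further: 0% = ligand without compound and 100% = no ligand background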
* = called active by the depositor; u = inconclusive; x = no result given.

SMILES	GRK2 inh	DSG3 Ab inh	JMJD2C inh	PREPL inh	VLA-4 inh	VLA-4 mod pick
O=C(O)C1CC=CCC1C(=O)NCc1ccccc1 (stereo not drawn)	4.0	99.4	-0.9	17.0	-6.9	x
COC(=O)c1c(NC(=O)c2ccco2)sc2c1CCC2	1.0	x	1.4	0.2	92.3*	-4.9
CCN(CC)S(=O)(=O)c1ccc(NC(=O)Cn2c(=O)oc3ccccc32)cc1	3.0	99.3	-12.6	-6.8	7.1	4.4
COc1ccc(CCNC(=O)c2cccc(S(=O)(=O)N3CCOCC3)c2)cc1OC	0.0	87.3	3.1	8.6	38.1	x
C=CCNC(=O)Cn1c(=O)c2c(ncn2CCC(C)C)n(Cc2ccccc2)c1=O	0.0	u	-23.7	-5.4	49.8*	-1.1
Cc1cccc(C)c1OCC(=O)Nc1ncn[nH]1	2.0	100.4	3.7	-8.7	52.3*	-7.7
COc1cccc(-c2sc3ccc(OC)cc3c2-c2ccc(OCCN(C)C)cc2)c1	0.0	112.3	2.3	27.4	51.5*	8.8
Cc1ccc(NC(=O)COC(=O)c2cccc3c2C(=O)c2ccccc2C3=O)c(C)c1	1.0	100.5	-4.2	25.9	12.5	x
Cc1ccc(/C(O)=C2/C(=O)C(=O)N(CC(=O)O)C2c2ccc([N+](=O)[O-])cc2)cc1 (stereo not drawn)	4.0	105.8	-0.3	10.1	64.1*	5.1
CCOC(=O)c1[nH]c(C)c(C(=O)OCC(=O)N2CCCCC2C)c1C (stereo not drawn)	3.0	110.1	-3.0	16.8	61.2*	15.7
N#CCc1ccc(NC(=O)Cn2c(=O)oc3ccccc32)cc1	1.0	102.0	-1.3	0.9	14.4	-15.4
CC1C(=O)N2CCCc3cc(S(=O)(=O)Nc4ccccc4C(N)=O)cc1c32 (stereo not drawn)	3.0	116.6	u	11.1	9.1	-4.9
Cc1ccc(-n2c(CSc3nc(C)cc(C)n3)nnc2SCC(=O)N2CCCC2)cc1	0.0	100.3	-5.9	1.1	50.0*	-4.1
CC(=O)c1cccc(S(=O)(=O)NCC(C)(C)N2CCOCC2)c1	0.0	96.1	13.4	-2.1	1.4	x
FC(F)(F)C(Oc1nc(Nc2ccc(Cl)cc2)nc(N2CCOCC2)n1)C(F)(F)F	4.0	103.6	-4.7	-2.4	14.6	x
Cc1ccc2c(c1)-n1c(nc3cc(Cl)ccc3c1=O)C(CC(C)C)NC2=O (stereo not drawn)	1.0	x	0.6	9.7	13.1	x
COc1cccc2cc(C(N)=O)oc12	2.0	104.5	4.4	4.7	51.4*	-3.5
CCOC(=O)c1[nH]c2ccccc2c1NC(=S)Nc1cccc(C)c1C	0.0	94.2	-4.4	8.5	35.4	x
C[C@@H]1CCCCO[C@H](CN(C)S(=O)(=O)c2ccccc2)[C@@H](C)CN([C@H](C)CO)C(=O)c2cc(NC(=O)Cc3ccccc3)ccc2O1	x	105.9	x	x	x	x
Cc1cc(OC(=O)c2cc(F)c(F)cc2Cl)nc(C)n1	2.0	94.9	-10.1	4.6	62.6*	14.4
O=C(CSc1nccc(=O)[nH]1)NCc1ccco1	37.0	93.1	-19.2	-4.4	12.9	x
COc1ccc2[nH]c(=O)c(-c3noc(-c4ccccc4)n3)cc2c1	0.0	101.0	1.3	-15.2	96.0*	-0.9
COCCNC(=O)/C(C#N)=C/c1ccc(C(=O)O)cc1	2.0	97.0	9.5	-5.6	1.6	7.2
CCN(CC)CCCNC(=O)C1c2ccccc2C(=O)N(CCOC)C1c1ccc(F)cc1 (stereo not drawn)	0.0	98.6	-2.0	2.3	-19.6	x
COC(=O)c1c(C)[nH]c(C(=O)C(C)OC(=O)C2CC2C)c1C (stereo not drawn)	1.0	101.9	4.1	-4.5	-14.9	-6.8
SMILES	GRK2 inh	DSG3 Ab inh	JMJD2C inh	PREPL inh	VLA-4 inh	VLA-4 mod pick
CCOC(=O)c1ccc(S(=O)(=O)NCC(c2ccc(N(C)C)cc2)c2c[nH]c3ccccc23)cc1 (stereo not drawn)	2.0	97.7	0.4	28.3	11.1	x
CC(C)(C)OC(=O)N1C[C@H](O)C[C@H]1C(=O)OCC(=O)c1ccc([N+](=O)[O-])cc1	0.0	x	16.0	5.1	6.4	x
CCOc1ccc2nc(-c3ccccc3)nc(SCC(=O)OC)c2c1	x	95.7	4.5	-0.5	5.2	x
CCOc1ccc(CCN2C(=O)C3C4CCC(O4)C3C2=O)cc1OCC (stereo not drawn)	0.0	105.0	3.9	1.4	18.5	x
COc1ccccc1-c1sc2ccccc2c1-c1ccc(OCCN2CCOCC2)cc1	1.0	103.8	x	x	x	0.0
CN1CCN(C(=O)c2ccc(OCCOc3ccccc3)cc2)CC1	1.0	95.4	-7.6	6.8	7.1	x
O=C(NC1CCCc2ccccc21)c1cccc(Br)c1 (stereo not drawn)	1.0	96.1	-1.8	3.8	42.8	-17.5
COC(=O)c1ccc(NC(=O)c2sc3nc(-c4ccccc4)cn3c2C)cc1	5.0	102.7	10.6	-12.3	51.9*	-14.2
CC(C)(C)N(NC(=O)Nc1ccccc1)C(=O)c1ccccc1Cl	6.0	101.5	-5.1	4.0	93.7*	-15.5
CN1C(=O)/C(=N\OC(=O)c2cccc3ccccc23)c2ccccc21	4.0	103.8	-7.0	15.7	66.0*	0.0
Cc1cc(=O)[nH]c(-n2nc(C)cc2C)n1	0.0	98.2	-0.4	1.5	93.6*	15.0
COc1cccc(CN(C)C(=O)CCN=C2NS(=O)(=O)c3ccccc32)c1OC	0.0	99.1	-7.9	-1.0	-4.9	x
Cc1ccc(-c2c(C(=O)O)c(C(=O)O)c3n2CCC3)cc1	2.0	104.4	-7.5	-1.0	-3.5	x
CCOC(=O)c1ccc(NC(=O)CN(c2ccc(C)cc2)S(=O)(=O)c2c(C)nn(C)c2C)cc1	0.0	102.9	-6.3	1.2	14.9	8.1
N#CCCN1CCN(Cn2c3ccccc3c3ccccc32)CC1	0.0	99.0	3.3	6.8	3.6	x
CCn1cc(C(=O)N2CC(C)CC(C)C2)c(=O)c2cc(S(=O)(=O)N(C)C)ccc21 (stereo not drawn)	0.0	114.9	0.4	-6.3	1.5	x
COc1ccc(-n2c(Cc3cc(=O)[nH]c(=O)[nH]3)nnc2SCc2ccccc2)cc1	0.0	112.9	3.4	4.4	51.1*	4.7
O=C1Nc2ccc(F)cc2C12OCCO2	0.0	87.9	2.1	15.4	50.7*	-0.2
CN(Cc1ccc(-n2cccn2)cc1)Cc1cn(C)nc1-c1ccccc1F	3.0	104.4	4.4	2.4	12.6	x
O=C(NCc1ccccc1)c1ncn(Cc2ccccc2)c1C(=O)NCc1ccccc1	0.0	106.5	-1.0	16.3	0.0	x
c1ccc(CCC2CCCCN2Cc2nc(C3CC3)no2)cc1 (stereo not drawn)	2.0	100.9	7.2	-21.9	44.5	-15.1
COc1ccc(OCCC(=O)OCC(=O)NCc2ccc(F)cc2)cc1	0.0	104.7	11.4	4.6	11.3	x
C[C@@H]1CN([C@H](C)CO)C(=O)c2cc(Br)cnc2O[C@@H]1CN(C)C(=O)NC1CCCC1	x	106.1	x	x	x	x
